Source: PubChem BioAssay (EPA / NIEHS)
Inconclusive results are not listed. Calls of active or inactive are those of the source. The calls were made as follows: active = hit-call score of the fitted dose curve at least 0.9, where 1 is the maximum; inconclusive = response in the unintended direction; inactive = score below 0.9.

molecular target: human Caspase 2 (CASP2), CASP2 (gene 835) (UniProt P42575); assay: NVS_ENZ_hCASP2: NovaScreen (NVS) Enzymatic Assay for human Caspase 2 (CASP2) (AID 2283135)
Sequence (P42575 whole entry, looked up): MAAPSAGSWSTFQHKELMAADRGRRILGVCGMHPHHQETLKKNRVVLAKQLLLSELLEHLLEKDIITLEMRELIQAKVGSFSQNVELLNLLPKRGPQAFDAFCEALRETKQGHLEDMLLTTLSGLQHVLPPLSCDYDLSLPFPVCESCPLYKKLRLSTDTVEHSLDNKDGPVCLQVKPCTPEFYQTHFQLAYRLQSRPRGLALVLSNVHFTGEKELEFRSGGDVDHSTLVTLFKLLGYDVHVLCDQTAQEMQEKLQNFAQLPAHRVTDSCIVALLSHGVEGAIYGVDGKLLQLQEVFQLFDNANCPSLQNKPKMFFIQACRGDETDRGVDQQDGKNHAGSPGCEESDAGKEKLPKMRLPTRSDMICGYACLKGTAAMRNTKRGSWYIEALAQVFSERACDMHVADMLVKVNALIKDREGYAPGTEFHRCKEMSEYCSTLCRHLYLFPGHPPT
In short: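 Single-point duplicate testing at 25 uM preceded concentration series topping at 50 uM. Activity of the recombinant E. coli-derived protease was followed by fluorescent substrate cleavage 1 h post-dosing, relative to DMSO.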

| Structure (SMILES) | outcome |
| --- | --- |
| C[C@]12CCC(=O)C=C1CC[C@@H]1[C@@H]2CC[C@]2(C)C(=O)CC[C@@H]12 | inactive |
| O=C(N[C@H]1CN2CCC1CC2)c1cc2ccoc2cn1 | inactive |
| COS(=O)(=O)OC | inactive |
| Nc1ccc(-c2ccc(N)cc2)cc1 | inactive |

molecular target: human Caspase 5 (CASP5), CASP5 (gene 838) (UniProt P51878); assay: NVS_ENZ_hCASP5: NovaScreen (NVS) Enzymatic Assay for human Caspase 5 (CASP5) (AID 2283137)
Sequence (P51878 whole entry, looked up): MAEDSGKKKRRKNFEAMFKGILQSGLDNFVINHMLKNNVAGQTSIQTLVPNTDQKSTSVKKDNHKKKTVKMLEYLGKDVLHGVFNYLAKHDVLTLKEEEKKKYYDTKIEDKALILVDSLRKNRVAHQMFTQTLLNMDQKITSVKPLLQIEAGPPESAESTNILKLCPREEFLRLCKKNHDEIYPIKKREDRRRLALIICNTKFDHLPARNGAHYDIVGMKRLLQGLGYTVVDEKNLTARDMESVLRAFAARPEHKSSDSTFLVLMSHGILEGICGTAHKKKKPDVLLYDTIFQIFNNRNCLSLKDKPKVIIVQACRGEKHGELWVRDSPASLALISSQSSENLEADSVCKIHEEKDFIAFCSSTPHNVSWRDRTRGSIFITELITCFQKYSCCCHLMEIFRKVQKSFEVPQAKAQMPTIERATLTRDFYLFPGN
In short: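 Fluorescent substrate readout of CASP5 activity (loss-of-signal), measured 2 h post-dose. Protein expressed in E. coli. Primary screen duplicate at 25 uM; actives meeting threshold (e.g., 30% inhibition) rerun singleton, max 50 uM.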

| Structure (SMILES) | AC50 | outcome |
| --- | --- | --- |
| O=C(O)C(F)(F)C(F)(F)C(F)(F)C(F)(F)C(F)(F)C(F)(F)C(F)(F)C(F)(F)F | 12.8 µM (active) |  |
| O=C(O)C(F)(F)C(F)(F)C(F)(F)C(F)(F)C(F)(F)C(F)(F)C(F)(F)C(F)(F)C(F)(F)F | 12.7 µM (active) |  |
| CCC(C)(CC)c1cc(NC(=O)c2c(OC)cccc2OC)on1 |  | inactive |

molecular target: human Beta-secretase (BACE), BACE1 (gene 23621) (UniProt P56817); assay: NVS_ENZ_hBACE: NovaScreen (NVS) Enzymatic Assay for human Beta-secretase (BACE) (AID 2283140);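 also: hits are inhibitors that reduce fluorescent substrate signal versus DMSO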
Sequence (P56817 whole entry, looked up): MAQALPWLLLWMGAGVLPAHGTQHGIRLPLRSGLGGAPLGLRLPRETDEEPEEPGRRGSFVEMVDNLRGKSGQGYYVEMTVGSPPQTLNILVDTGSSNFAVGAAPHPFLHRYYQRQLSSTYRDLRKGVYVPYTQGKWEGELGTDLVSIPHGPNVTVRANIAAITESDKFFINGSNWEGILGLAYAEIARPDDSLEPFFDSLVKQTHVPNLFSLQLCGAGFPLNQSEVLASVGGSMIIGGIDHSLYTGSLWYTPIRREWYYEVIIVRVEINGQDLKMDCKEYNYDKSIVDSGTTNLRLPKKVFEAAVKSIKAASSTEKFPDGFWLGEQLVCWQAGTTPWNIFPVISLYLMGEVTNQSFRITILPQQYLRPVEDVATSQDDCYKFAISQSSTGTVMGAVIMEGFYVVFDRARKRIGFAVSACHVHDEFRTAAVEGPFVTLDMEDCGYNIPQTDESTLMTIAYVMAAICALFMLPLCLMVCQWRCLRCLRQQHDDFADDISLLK
In short: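 SF9-expressed enzyme, cell-free; fluorescent substrate readout after 1 h. Screened at 25 uM single concentration, duplicate; hits retested in concentration series. Activity relative to DMSO baseline, loss-of-signal.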

| Structure (SMILES) | outcome | AC50 |
| --- | --- | --- |
| Oc1ccc(C(c2ccc(O)cc2)(C(F)(F)F)C(F)(F)F)cc1 | inactive |  |
| CCCCCCOC(=O)c1ccccc1C(=O)OCCCCCC | inactive |  |
| O=S(=O)(O)C(F)(F)C(F)(F)C(F)(F)C(F)(F)C(F)(F)C(F)(F)F |  | 1.85 µM (active) |
| O=C(O)C(F)(F)C(F)(F)C(F)(F)C(F)(F)C(F)(F)C(F)(F)C(F)(F)C(F)(F)F |  | 10.7 µM (active) |
| O=C(O)C(F)(F)C(F)(F)C(F)(F)C(F)(F)C(F)(F)C(F)(F)C(F)(F)C(F)(F)C(F)(F)F |  | 3.53 µM (active) |
| CCCCCCCCCc1ccc(O)cc1 | inactive |  |
| ClC(Cl)=C(c1ccc(Cl)cc1)c1ccc(Cl)cc1 | inactive |  |
| Oc1c(Cl)c(Cl)c(Cl)c(Cl)c1Cl | inactive |  |
| CCC(C)(c1ccc(O)cc1)c1ccc(O)cc1 |  | 11.2 µM (active) |
| Cc1cccc(C)c1N | inactive |  |
| O=C(NC(=O)c1cc(F)c(F)cc1Cl)Nc1cc(F)ccc1N1CCC(C(=O)O)CC1 |  | 7.81 µM (active) |
| CC(C)(c1ccccc1)c1ccc(O)cc1 |  | 20.3 µM (active) |
| Cc1ccc(O)c(C)c1 | inactive |  |

molecular target: human AKT serine/threonine Kinase 2 (AKT2), AKT2 (gene 208) (UniProt P31751); assay: NVS_ENZ_hAKT2: NovaScreen (NVS) Enzymatic Assay for human AKT serine/threonine Kinase 2 (AKT2) (AID 2283141)
Sequence (P31751 whole entry, looked up): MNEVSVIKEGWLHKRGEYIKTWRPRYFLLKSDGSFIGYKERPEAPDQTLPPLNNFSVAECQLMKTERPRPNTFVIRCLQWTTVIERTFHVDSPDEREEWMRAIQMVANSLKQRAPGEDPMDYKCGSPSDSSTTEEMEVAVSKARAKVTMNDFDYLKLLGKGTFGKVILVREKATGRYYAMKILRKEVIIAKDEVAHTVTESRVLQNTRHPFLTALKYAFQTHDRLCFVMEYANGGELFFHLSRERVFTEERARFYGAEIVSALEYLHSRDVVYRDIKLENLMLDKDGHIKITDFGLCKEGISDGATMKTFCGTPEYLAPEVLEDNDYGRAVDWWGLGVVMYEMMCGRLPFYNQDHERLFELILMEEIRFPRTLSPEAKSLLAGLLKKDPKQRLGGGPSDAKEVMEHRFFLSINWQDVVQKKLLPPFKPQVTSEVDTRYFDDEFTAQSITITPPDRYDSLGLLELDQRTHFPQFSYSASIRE
In short: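 Cell-free fluorescence/electrophoretic mobility shift readout of recombinant human AKT2 activity, 1 h after chemical dosing. Duplicate primary screen at 25 uM, then singleton concentration-response up to 50 uM; loss of signal versus DMSO baseline.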

| Structure (SMILES) | outcome | AC50 |
| --- | --- | --- |
| CCCCCCOC(=O)c1ccccc1C(=O)OCCCCCC | inactive |  |
| O=S(=O)(O)C(F)(F)C(F)(F)C(F)(F)C(F)(F)C(F)(F)C(F)(F)F | inactive |  |
| CC1=C2C[C@H]3[C@@H](CC=C4C[C@@H](O)CC[C@@]43C)[C@@H]2CC[C@]12O[C@@H]1C[C@H](C)CN[C@H]1[C@H]2C |  | 12.5 µM (active) |
| N#Cc1ccc(N(CC(N)=O)CC(F)(F)F)cc1C(F)(F)F | inactive |  |
